The source of these data is PubChem BioAssay (NCI).

About 83,000 compounds went through this panel and 20% of them were active in at least one assay; those are over-represented in the sample as a whole.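 Interpretation: 100, growth as untreated; towards 0, rising growth inhibition; 0, no net growth; 0 to -100, cell death. Compounds scoring below 10 were considered active.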 A number with no mark means an inactive call. Calls of active or inactive are those of the source.

Among the test systems are SK-MEL-2 melanoma; EKVX NSCLC; SN12C renal; UO-31 renal; TK-10 renal; ACHN renal; CAKI-1 renal; A498 renal; CCRF-CEM leukemia; MOLT-4 leukemia; SR leukemia; OVCAR-8 ovarian; OVCAR-5 ovarian; OVCAR-4 ovarian; SK-OV-3 ovarian; IGROV1 ovarian; OVCAR-3 ovarian; NCI/ADR-RES ovarian; RPMI-8226 leukemia; HS 578T breast.
What all share (test): NCI-60 one-dose screen, 48 h (100 = growth as untreated, 0 = no growth, -100 = all killed)
Holding throughout (settings): 10 µM unless noted

As to `O=C(O)c1ccc2cccnc2c1O`, the growth in the assay with SK-MEL-2 melanoma was 4.77% (active); in the assay with EKVX NSCLC, 18.8%; in the assay with SN12C renal it was 7.06% (active); in the assay on UO-31 renal it was -5.79% (active); in the assay with TK-10 renal it was 13.2%; in the assay on ACHN renal, 7.69% (active). Moreover, the growth with CAKI-1 renal is 4.24% (active); with A498 renal, 13.6%; with CCRF-CEM leukemia, 10.3%; in the assay with MOLT-4 leukemia it was 11.2%; with SR leukemia, 5.47% (active); in the assay with OVCAR-8 ovarian it was 13.6%. For the same molecule, the growth in the assay on OVCAR-5 ovarian was 24.2%; in the assay with OVCAR-4 ovarian it was 17.7%; with SK-OV-3 ovarian, -10.7% (active); in the assay on IGROV1 ovarian, 5.01% (active); in the assay with OVCAR-3 ovarian, 1.49% (active); with NCI/ADR-RES ovarian, -1.54% (active).
Consider `Cc1cc2ccccn2c1C(=O)c1ccc(C(=O)c2ccccc2)cc1`, for which the growth in the assay on SK-MEL-2 melanoma was 15%; in the assay on EKVX NSCLC it was 91.8%; with SN12C renal, 94.5%; with UO-31 renal, 62.5%; in the assay with TK-10 renal, 98.7%; in the assay with ACHN renal, 93%. The growth is 106% in the assay on CAKI-1 renal; 90.5% in the assay with A498 renal; 86.6% with CCRF-CEM leukemia; 78.4% in the assay with MOLT-4 leukemia; -3.06% (active) in the assay on SR leukemia; 82.1% in the assay with RPMI-8226 leukemia. Moreover, the growth is 87.9% in the assay with OVCAR-8 ovarian; 81.4% in the assay with OVCAR-4 ovarian; 111% in the assay on SK-OV-3 ovarian; 96% in the assay on OVCAR-3 ovarian; 86% in the assay with HS 578T breast; 72% in the assay on NCI/ADR-RES ovarian.
Take `COC(=O)[C@H]1[C@H]2C[C@@H]3c4[nH]c5cc(OC)ccc5c4CCN3C[C@H]2C[C@@H](OC(=O)/C=C/c2cc(OC)c(OC)c(OC)c2)[C@@H]1OC`: the growth with SK-MEL-2 melanoma was 66.2%; in the assay with EKVX NSCLC it was 90.4%; with SN12C renal, 63.3%; in the assay with UO-31 renal it was 69.2%; with TK-10 renal, 46.4%; with ACHN renal it was 68.5%. Besides, the growth was 30.9% in the assay on CAKI-1 renal; 81.7% with A498 renal; 5.36% (active) with CCRF-CEM leukemia; 8.49% (active) in the assay on MOLT-4 leukemia; -7.74% (active) with SR leukemia; 50.6% with OVCAR-8 ovarian. Moreover, the growth in the assay with OVCAR-5 ovarian is 113%; in the assay with OVCAR-4 ovarian it was 13.6%; in the assay on SK-OV-3 ovarian, 98.6%; in the assay with OVCAR-3 ovarian it was -42.8% (active); with HS 578T breast, 69.3%; in the assay with NCI/ADR-RES ovarian, 49.1%.
For the molecule `CCCCN1c2nc3ccccc3cc2Sc2cc3ccccc3nc21`, the growth was 61.9% with SK-MEL-2 melanoma; 85.1% with EKVX NSCLC; 102% with SN12C renal; 22% in the assay on UO-31 renal; 108% with TK-10 renal; 107% in the assay on ACHN renal. For the same molecule, the growth was 460% in the assay on CAKI-1 renal; 116% in the assay on A498 renal; 89.2% with CCRF-CEM leukemia; 103% in the assay on MOLT-4 leukemia; 76.5% in the assay on SR leukemia; 78.4% in the assay with RPMI-8226 leukemia. The growth in the assay with OVCAR-8 ovarian is 106%; with OVCAR-4 ovarian, 93.7%; in the assay with SK-OV-3 ovarian, 112%; in the assay with HS 578T breast, 99.8%; in the assay on NCI/ADR-RES ovarian, 106%.
Turning to `O=C(C(=O)N1CCOCC1)c1cn(CCCn2cc(C(=O)C(=O)N3CCOCC3)c3ccccc32)c2ccccc12`, the growth in the assay on SK-MEL-2 melanoma is 100%; in the assay with EKVX NSCLC it was 104%; in the assay with SN12C renal, 96.3%; in the assay with UO-31 renal it was 75.3%; in the assay with TK-10 renal, 97.6%; in the assay on ACHN renal it was 100%. Besides, the growth in the assay with CAKI-1 renal is 104%; with A498 renal, 134%; in the assay with CCRF-CEM leukemia, -13.1% (active); in the assay with MOLT-4 leukemia, 104%; with SR leukemia, 103%; with OVCAR-8 ovarian, 104%. Further, the growth was 102% in the assay on OVCAR-5 ovarian; 109% in the assay with OVCAR-4 ovarian; 111% in the assay with SK-OV-3 ovarian; 107% in the assay on IGROV1 ovarian; 119% with OVCAR-3 ovarian; 109% in the assay on NCI/ADR-RES ovarian.
For `Nc1ccccc1-c1ccn[nH]1`, the growth in the assay with SK-MEL-2 melanoma is 83.5%; in the assay on EKVX NSCLC it was 87%; in the assay with SN12C renal, 87.9%; in the assay on UO-31 renal, 50.9%; with TK-10 renal, 119%; in the assay on ACHN renal, 70.5%. The growth is 68.4% in the assay with CAKI-1 renal; 103% in the assay on A498 renal; 97.4% with CCRF-CEM leukemia; 98.7% in the assay on MOLT-4 leukemia; 99.7% in the assay on SR leukemia; 103% in the assay on OVCAR-8 ovarian. The growth was 83% in the assay on OVCAR-5 ovarian; 92.1% in the assay with SK-OV-3 ovarian; 84.2% in the assay on IGROV1 ovarian; 91.6% with OVCAR-3 ovarian; 100% in the assay on HS 578T breast; 105% with NCI/ADR-RES ovarian.
As to `O=[N+]([O-])c1ccc(N=Nc2c(Cl)cc(O)cc2Cl)cc1`, the growth with SK-MEL-2 melanoma was -19.1% (active); in the assay with EKVX NSCLC it was 1.71% (active); in the assay with SN12C renal, 0.728% (active); with UO-31 renal it was -31.5% (active); with TK-10 renal, 9.62% (active); in the assay with ACHN renal it was 1.34% (active). In addition, the growth with CAKI-1 renal was -11.9% (active); with A498 renal, -26.4% (active); with CCRF-CEM leukemia, 8.97% (active); in the assay with MOLT-4 leukemia, -19% (active); in the assay on SR leukemia, 3.27% (active); with OVCAR-8 ovarian, 6.5% (active). In addition, the growth was 25.3% in the assay on OVCAR-5 ovarian; 12.1% in the assay with OVCAR-4 ovarian; 13.3% in the assay on SK-OV-3 ovarian; 6.67% (active) in the assay with IGROV1 ovarian; -25.3% (active) in the assay on OVCAR-3 ovarian; -20% (active) with HS 578T breast. The growth in the assay on NCI/ADR-RES ovarian was -19.7% (active).
Take `COc1cccc(C2=NN(C(C)=O)C(c3cc(OC)c(OC)c(OC)c3)C2)c1` (stereo unspecified): the growth is 26.9% in the assay on SK-MEL-2 melanoma; 47.4% in the assay on EKVX NSCLC; 42.7% in the assay with SN12C renal; -29.9% (active) in the assay on UO-31 renal; 78.4% in the assay on TK-10 renal; 56.1% in the assay on ACHN renal. In addition, the growth in the assay on CAKI-1 renal was 216%; with A498 renal, 71.3%; in the assay with CCRF-CEM leukemia, -7.81% (active); with MOLT-4 leukemia, 9.77% (active); in the assay on SR leukemia, -6.23% (active); with RPMI-8226 leukemia, 4.18% (active). In addition, the growth with OVCAR-8 ovarian is 37.5%; in the assay with OVCAR-4 ovarian it was 48.5%; in the assay with SK-OV-3 ovarian, 30.4%; in the assay with OVCAR-3 ovarian, 33.1%; in the assay on HS 578T breast, 15.4%; in the assay on NCI/ADR-RES ovarian, 19%.
Turning to `CS(=O)(=O)N1CCN(Cc2cc3nc(-c4cccc5[nH]ncc45)nc(N4CCOCC4)c3s2)CC1` (tested in a mixture with another compound), the growth in the assay on SK-MEL-2 melanoma is 33.4%; in the assay on EKVX NSCLC, 16.7%; in the assay on SN12C renal it was 17%; in the assay on UO-31 renal, -12.9% (active); with TK-10 renal, 20.5%; with ACHN renal it was 12.2%. For the same molecule, the growth is -1.96% (active) with CAKI-1 renal; -62.1% (active) in the assay with A498 renal; 20.9% with CCRF-CEM leukemia; 8.77% (active) with MOLT-4 leukemia; 23.2% in the assay with SR leukemia; 26.1% in the assay with OVCAR-8 ovarian. Further, the growth with OVCAR-5 ovarian was 21.5%; in the assay with OVCAR-4 ovarian, 39.7%; in the assay with SK-OV-3 ovarian it was -25.6% (active); in the assay on IGROV1 ovarian, -30.2% (active); in the assay on OVCAR-3 ovarian, 12.4%; in the assay on NCI/ADR-RES ovarian it was 29.6%.
`Nc1ccc2c(c1)Cc1cc(Cl)c(Cl)cc1-2`: the growth in the assay on SK-MEL-2 melanoma is 47.5%; in the assay on EKVX NSCLC it was 48%; in the assay with SN12C renal, 57.2%; in the assay on UO-31 renal, 63.6%; in the assay with TK-10 renal it was 101%; with ACHN renal, 66.8%. Further, the growth with CAKI-1 renal is 65.4%; with A498 renal, 60.1%; in the assay on CCRF-CEM leukemia, 32.2%; in the assay on MOLT-4 leukemia it was 70.2%; in the assay with SR leukemia, 70.4%; in the assay on OVCAR-8 ovarian, 86.4%. Besides, the growth with OVCAR-5 ovarian is 82.6%; in the assay with OVCAR-4 ovarian, 78.6%; in the assay with SK-OV-3 ovarian, 69.1%; in the assay with IGROV1 ovarian it was 89.1%; in the assay on OVCAR-3 ovarian, 7.25% (active); in the assay with HS 578T breast, 67.9%. For the same molecule, the growth with NCI/ADR-RES ovarian was 62.9%.
In the case of `O=C(CC1Sc2ccccc2NC1=O)NNc1cccc(Cl)c1Cl` (stereo unspecified), the growth in the assay with SK-MEL-2 melanoma was 87%; with EKVX NSCLC, 91.3%; in the assay on SN12C renal it was 87.5%; with UO-31 renal it was 61.8%; with TK-10 renal, 89.9%; in the assay with ACHN renal it was 91.4%. Moreover, the growth is 90.4% in the assay with CAKI-1 renal; 61.5% in the assay with A498 renal; 70.8% in the assay on CCRF-CEM leukemia; 71.6% in the assay with MOLT-4 leukemia; 61% in the assay on SR leukemia; 82.7% in the assay with OVCAR-8 ovarian. Moreover, the growth in the assay on OVCAR-5 ovarian is 80.6%; with OVCAR-4 ovarian, 88.1%; in the assay on SK-OV-3 ovarian, 70.2%; with IGROV1 ovarian, 82.1%; in the assay on NCI/ADR-RES ovarian, 96.7%.
As for `C(=C1c2ccccc2-c2ccccc21)c1ccncc1`, the growth in the assay on SK-MEL-2 melanoma was 42.9%; in the assay on EKVX NSCLC, 59.5%; in the assay with SN12C renal it was 51.2%; in the assay with UO-31 renal it was 49.5%; in the assay on TK-10 renal, 64.6%; in the assay with ACHN renal it was 71.5%. The growth in the assay on CAKI-1 renal is 29.6%; with A498 renal it was 62%; in the assay on CCRF-CEM leukemia, 59.3%; with MOLT-4 leukemia, 39.5%; in the assay with SR leukemia, 9.55% (active); in the assay with OVCAR-8 ovarian, 64.1%. Also, the growth is 81% in the assay on OVCAR-5 ovarian; 57.1% with OVCAR-4 ovarian; 75.5% with SK-OV-3 ovarian; 44.9% in the assay on IGROV1 ovarian; 5.44% (active) with OVCAR-3 ovarian; 49.5% in the assay on HS 578T breast.
